Screening results as filed in PubChem.
HDAC3 inhib: human HDAC3 inhibition | O15379 | recombinant HDAC3, fluorogenic peptide/trypsin coupled, fluorescence | inhibition, % at 8.3 µM | actives 0.15% (n = 320,000) | AID 2718; in the data active = inhibition above about 26%, passing the limit was not always enough; inconclusive = no clear call, values can overlap the other calls
Target sequence (O15379 whole entry, looked up): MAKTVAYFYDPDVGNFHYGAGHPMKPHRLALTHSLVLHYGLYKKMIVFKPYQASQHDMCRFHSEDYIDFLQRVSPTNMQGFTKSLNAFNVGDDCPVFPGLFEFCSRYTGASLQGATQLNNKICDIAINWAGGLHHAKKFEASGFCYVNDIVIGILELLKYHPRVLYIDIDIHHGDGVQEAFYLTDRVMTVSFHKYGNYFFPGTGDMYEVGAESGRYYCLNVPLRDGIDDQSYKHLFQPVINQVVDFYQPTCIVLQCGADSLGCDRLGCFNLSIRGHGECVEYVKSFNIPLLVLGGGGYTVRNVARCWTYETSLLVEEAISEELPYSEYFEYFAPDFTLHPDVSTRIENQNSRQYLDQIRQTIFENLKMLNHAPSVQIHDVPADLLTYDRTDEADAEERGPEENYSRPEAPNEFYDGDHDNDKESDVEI
ANO1 activ: activators or potentiators of mouse TMEM16A chloride channel; HEK293 TMEM16A/YFP-H148Q/I152L, iodide quench fluorescence; active compounds read low; B-score at 10 µM; actives 0.3% (n = 340,000); Q8BHY3; AID 623877;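 active = fluorescence-ratio B-score plate-corrected deviation score at least 3 library SD below zero, with starting fluorescence score within 5 deviations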;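 note: channel opened by trigger with iodide after compound preincubation; score built on the fluorescence ratio of max minus min over baseline; more negative score means more quench and so TMEM16A activation or potentiation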
CHT PAM: allosteric activators of human choline transporter CHT; CHT-expressing cells, membrane potential dye, choline EC20; active compounds read high; LV-AA mutant CHT in HEK293 cells; AID 488977; B-score at 10 µM; actives 0.49% (n = 310,000);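 active = initial fluorescence not abnormally high and integrated response B-score, plate-corrected, over 3 SD above library mean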
TMEM16A inh: inhibitors of mouse TMEM16A calcium-activated chloride channel; HEK293 TMEM16A/YFP iodide influx fluorescence, ionomycin; normalized B-score (activity score, 25-100; higher = stronger inhibition) at 10 µM; actives 1.2% (n = 310,000); AID 588511;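 active = ratio plate-corrected score three or more library SD toward inhibition, starting fluorescence score within five deviations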;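 note: score derived from kinetic fluorescence span divided by baseline fluorescence per well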
PHOSPHO1 block: blocks human PHOSPHO1 phosphatase activity; Q8TCT1; recombinant PHOSPHO1, absorbance phosphatase assay; inhibition, % at 13.3 µM; actives 1.1% (n = 290,000); in the data active = inhibition above about 60%
Target sequence (Q8TCT1 whole entry, looked up): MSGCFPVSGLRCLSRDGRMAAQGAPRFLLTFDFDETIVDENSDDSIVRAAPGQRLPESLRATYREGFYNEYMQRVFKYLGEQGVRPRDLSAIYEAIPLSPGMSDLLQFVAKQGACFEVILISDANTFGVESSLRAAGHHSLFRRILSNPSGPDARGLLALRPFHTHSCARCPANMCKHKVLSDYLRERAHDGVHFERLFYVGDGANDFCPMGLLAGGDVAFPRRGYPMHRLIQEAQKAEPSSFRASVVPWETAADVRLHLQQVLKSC
CHT block: inhibitors of human choline transporter CHT; Q9GZV3; CHT-expressing cells, membrane potential dye, choline response; active compounds read low; B-score at 10 µM; actives 0.86% (n = 310,000); AID 488975;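 active = B-score over 3 SD under the library average, and starting fluorescence ratio not unusually high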;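 note: choline stimulus applied at its EC90 after an EC20 pre-addition; B-score computed on integrated fluorescence ratio after choline addition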
CHT block conf: human CHT inhibition, confirmatory screen; shares compounds with CHT block; CHT-expressing cells, choline membrane potential dye; LV-to-AA substituted CHT, HEK293 cells; CHT activity remaining % of control (active compounds read low), % at 10 µM; actives 70% (n = 2,400); AID 493221;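 active = choline transporter activity left, mean of duplicates at 10 µM, below buffer-only control mean minus 3 SD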;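 note: depolarization triggered by choline at its EC90 following an EC20 pre-addition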
HEK293 MPD ctr: counter-screen for CHT inhibitors: effect in parental HEK293 cells; shares compounds with CHT block; membrane potential dye, choline response; active = decrease or increase beyond buffer ±3SD; membrane potential ratio readout (active if shifted either direction beyond buffer ±3SD; no single direction) at 10 µM; actives 4% (n = 2,400); AID 493222;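 note: parental cells lack the transporter so any hit is non-specific; ratio is peak minus trough fluorescence over baseline after EC90 choline challenge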
CHT act confirm: human CHT activation, confirmatory screen; AID 504833; activation, % at 10 µM; actives 91% (n = 2,500); CHT-expressing cells, membrane potential dye fluorescence (FDSS); % of choline EC20–EC90 response window; HEK293 expressing CHT LV-AA mutant; choline added at its EC20; shares compounds with CHT PAM;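 active = primary screen active, with duplicate mean activation above negative control mean plus 3 SD, cut at about 11% in these data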
HEK293 MP dye: counter-screen for CHT activators: effect in parental HEK293 cells; ratio readout change at 10 µM, hits read low; membrane potential dye fluorescence (FDSS); measured after EC20 choline addition; AID 623908; shares compounds with CHT PAM; actives 62% (n = 2,500);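 active = duplicate-averaged ratio beyond 3 SD from buffer wells, up or down, though filed actives are nearly all decreases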
TMEM16A reconf: re-confirmation of mouse TMEM16A chloride channel inhibitors | shares compounds with TMEM16A inh | HEK293 TMEM16A/YFP-H148Q, iodide quench fluorescence; ionomycin added to raise cell calcium | actives 39% (n = 2,300) | inhibition, % at 10 µM;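 active = mean duplicate percent inhibition, scaled so buffer wells are 0 and the reference blocker 100, over three buffer SD above buffer mean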
HEK293 Ca mobil: calcium mobilization counter-screen hit for TMEM16A inhibitor series | TMEM16A/YFP HEK293, Fluo4 calcium mobilization | AID 652231 | shares compounds with TMEM16A inh | actives 2% (n = 2,300) | calcium response (% of ionomycin), % at 10 µM;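 active = duplicate-averaged calcium signal over 20% of the ionomycin maximum, relative to buffer baseline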;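 note: each well's signal is peak minus trough fluorescence divided by its pre-addition baseline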
Parental YFP cnt: acts in parental YFP-HEK293 cells lacking TMEM16A, counter-screen. shares compounds with TMEM16A inh. iodide YFP quench, ionomycin. YFP ratio F(max-min)/F0 at 10 µM. 2,300 tested, under 10 active;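 active = yellow fluorescent protein signal ratio exceeding the buffer control mean by over 5 SD of those controls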;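 note: ratio is mean of duplicate wells from kinetic YFP trace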
ClC-1 rat inh: rat ClC-1 inhibition, TMEM16A specificity screen. AID 652236. ratio percent, % at 10 µM. 2,300 tested, under 10 active. CHO ClC-1-YFP, iodide influx fluorescence quench; iodide control reads 0, buffer control 100. shares compounds with TMEM16A inh;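 active = duplicate-mean ratio percent above the mean of iodide-only control wells, which defines zero, plus 5 of their SD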;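 note: higher percent means stronger block of ClC-1 iodide influx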
Hits are given with their value; . = inactive; ? = inconclusive; / = no result shown. The list is not random: actives were taken first. Their share in the collection is about 3.2%.

SMILES	HDAC3 inhib	ANO1 activ	CHT PAM	TMEM16A inh	PHOSPHO1 block	CHT block	CHT block conf	HEK293 MPD ctr	TMEM16A reconf	HEK293 Ca mobil	Parental YFP cnt	ClC-1 rat inh	others
CN(C)CCCNC1CS(=O)(=O)CC1O (centres undefined)	.	.	.	.	.	.	/	/	/	/	/	/
CCCc1cc(C(=O)NNC(=S)NCc2ccccc2)cs1	.	.	.	100	.	-8.2	54.3%	.	.	.	.	.
N=C(N)SCc1ncccc1O	.	.	.	.	.	.	/	/	/	/	/	/
CC(=O)N1CCC(=NNc2ccnc3cc(Cl)ccc23)CC1	.	.	.	.	.	.	/	/	/	/	/	/	CHT act confirm=40.6;HEK293 MP dye=-23.9
COc1ccc(-c2cc(C(F)(F)F)c3c(=O)n(-c4ccccc4)[nH]c3n2)cc1	.	.	.	100	.	-6	66%	2.3	23%	.	.	.
CCOC(=O)N1CCN(c2cc(=O)n(C3CCCCC3)c(=O)[nH]2)CC1	.	.	.	.	.	.	/	/	/	/	/	/
O=C(C[n+]1ccccc1)c1ccc(Cl)cc1	.	.	.	.	.	.	/	/	/	/	/	/
Cc1ccccc1C(=O)NNC(=S)NC(=O)COc1ccccc1	.	.	.	25	97	-8	33%	.	34%	80%	.	.
Cc1csc(C(C#N)C(=O)c2cc3ccccc3o2)n1 (centres undefined)	.	.	.	25	.	-5.3	61%	.	30%	.	.	.
Cc1cc(C)c(S(=O)(=O)/N=C2\C=C(Nc3ccc(C(=O)O)cc3)C(=O)c3ccccc32)c(C)c1	.	.	.	25	.	-5.6	25%	.	26%	.	.	.
CCOc1cc(CNCCO)cc(Br)c1OCc1ccccc1	.	.	.	.	.	.	/	/	/	/	/	/
COc1cccc(CN(C)C(=O)c2cc(COc3ccc4ncccc4c3)on2)c1	.	.	.	25	61	-6	.	.	38%	.	.	.
CN1/C(=C\C(=O)CN2C(=O)NC3(CCCCCC3)C2=O)C(C)(C)c2ccccc21	.	.	.	.	.	.	/	/	.	.	.	.
CCc1ccccc1S(=O)(=O)Cc1ccc(C(=O)NC2CCCC2)o1	.	.	.	.	.	.	/	/	/	/	/	/
COc1cc(CN2CCNC(=O)C2CC(=O)N2CCCO2)cc(OC)c1 (centres undefined)	.	.	.	.	.	.	/	/	/	/	/	/
CCn1c(SCc2nc(-c3ccc(Cl)cc3)no2)nnc1-c1ccco1	.	.	.	100	.	-12.8	3.1%	.	.	27.5%	.	.
CN1CCN(c2ccc(Cl)cc2NC(=O)C2COc3ccccc3O2)CC1 (centres undefined)	.	.	.	.	.	.	/	/	/	/	/	/	CHT act confirm=.;HEK293 MP dye=.
O=c1[nH]c(=O)n(-c2ccc(F)cc2)c2c1C(C(F)(F)F)(C(F)(F)F)N=C(c1ccc(F)cc1)N2	.	.	.	25	.	-7	54%	.	26%	.	.	.
Cc1cc(O)ccc1C1(c2ccc(O)cc2C)OC(=O)c2ccccc21	.	.	.	25	.	-12	63%	.	43%	.	.	.
O=C(/C=C/c1ccc(F)cc1)NC(=S)N1CCN(c2ccccn2)CC1	.	.	.	.	.	.	/	/	/	/	/	/
Cc1csc(NC(=O)C(C)N2C(=O)c3ccccc3S2(=O)=O)n1 (centres undefined)	.	.	.	.	.	.	/	/	/	/	/	/	CHT act confirm=10.7;HEK293 MP dye=.
Cc1ccc(-c2n[nH]c(=S)n2/N=C/c2cccs2)cc1	.	.	.	.	.	.	/	/	/	/	/	/
CCOC(=O)c1c[nH]c2c3c(ccc2c1=O)CCCC3	.	.	.	.	.	.	/	/	/	/	/	/
Cc1ccc(S(=O)(=O)Nc2nnc(C(C)(C)C)s2)cc1	.	.	.	.	.	.	/	/	/	/	/	/
N#Cc1c(C(F)(F)F)cc(-c2cccc(Cl)c2)[nH]c1=O	.	.	.	25	.	-5.15	.	.	28.5%	.	.	.
SMILES	HDAC3 inhib	ANO1 activ	CHT PAM	TMEM16A inh	PHOSPHO1 block	CHT block	CHT block conf	HEK293 MPD ctr	TMEM16A reconf	HEK293 Ca mobil	Parental YFP cnt	ClC-1 rat inh	others
O=C(Nc1cc(S(=O)(=O)N2CCCCC2)ccc1O)c1ccccc1NS(=O)(=O)c1ccc(F)c(F)c1	.	.	.	25	.	-9.4	28%	.	50%	.	.	.
COC(=O)c1ccc(O)c(Sc2cc(C(=O)OC)ccc2O)c1	?	.	.	100	.	-5.3	.	.	19%	.	.	.
C[C@H](NC(=O)OC(C)(C)C)c1nnc(SCC(=O)c2ccc(Cl)cc2)o1	.	.	.	100	.	-5.3	69%	.	.	.	.	.
CCc1nnc(NC(=O)CSc2nnc(-c3ccccc3OC)n2-c2ccccc2)s1	.	.	.	25	.	-5.52	40.8%	.	.	.	.	.
Cc1ccc2c(c1)C(=O)CC(c1ccccc1)S2 (centres undefined)	/	.	/	/	/	/	/	/	/	/	/	/
CC(/C=C1\SC(=S)N(C(C(=O)O)c2ccccc2)C1=O)=C\c1ccccc1 (centres undefined)	.	.	.	100	.	.	46%	.	72%	.	.	.
